# Laboratory results taken from PMC7862700, “An all-to-all approach to the identification of sequence-specific readers for epigenetic DNA modifications on cytosine”.
# Assays:
# Experiment in all cases: DAPPL (digital affinity profiling via proximity ligation, sequencing); 10 mM Tris-HCl pH 7.5, 50 mM NaCl, 1 mM DTT, 4% glycerol, room temperature, 30 min; GST-TFs on glutathione beads, 16-mer random dsDNA library, 0.1% formaldehyde crosslink after washing; high values mean tight binding
# Settings in all cases: protein: recombinant; tags: N-terminal GST; dsDNA, one strand shown
# [1] = target: T1, FLI1 (Homo sapiens, UniProt Q01543 1-452)
# T1 sequence: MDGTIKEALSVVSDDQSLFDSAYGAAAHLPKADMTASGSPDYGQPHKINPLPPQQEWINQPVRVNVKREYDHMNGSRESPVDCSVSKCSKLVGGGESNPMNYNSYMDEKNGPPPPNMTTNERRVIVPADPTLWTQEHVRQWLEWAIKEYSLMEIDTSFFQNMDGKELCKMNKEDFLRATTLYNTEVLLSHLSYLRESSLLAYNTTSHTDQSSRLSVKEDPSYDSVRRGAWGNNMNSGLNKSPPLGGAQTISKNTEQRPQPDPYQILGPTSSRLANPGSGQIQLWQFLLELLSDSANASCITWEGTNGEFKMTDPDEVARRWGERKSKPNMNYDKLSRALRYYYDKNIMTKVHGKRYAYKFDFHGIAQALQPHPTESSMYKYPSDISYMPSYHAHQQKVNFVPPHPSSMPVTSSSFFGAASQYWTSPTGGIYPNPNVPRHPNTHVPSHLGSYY
# How it was run: (§1)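 Human transcription factors fused to GST were expressed in yeast, captured on glutathione beads, given DNA barcodes and pooled with a GST-only negative control. Pools were incubated with 200 nmole of a 16-mer random double-stranded DNA library in Tris/NaCl/DTT/glycerol buffer at room temperature for 30 min. They were then washed, crosslinked with 0.1% formaldehyde, proximity-ligated (BsaI/T4 ligase, 1 h, 37 °C), PCR-amplified and sequenced on an Illumina NextSeq500. Binding signal is each 6-mer's read frequency for a factor divided by its frequency for the GST control.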
# [2] = target: T2, ELK1 (Homo sapiens, UniProt P19419 1-428)
# T2 sequence: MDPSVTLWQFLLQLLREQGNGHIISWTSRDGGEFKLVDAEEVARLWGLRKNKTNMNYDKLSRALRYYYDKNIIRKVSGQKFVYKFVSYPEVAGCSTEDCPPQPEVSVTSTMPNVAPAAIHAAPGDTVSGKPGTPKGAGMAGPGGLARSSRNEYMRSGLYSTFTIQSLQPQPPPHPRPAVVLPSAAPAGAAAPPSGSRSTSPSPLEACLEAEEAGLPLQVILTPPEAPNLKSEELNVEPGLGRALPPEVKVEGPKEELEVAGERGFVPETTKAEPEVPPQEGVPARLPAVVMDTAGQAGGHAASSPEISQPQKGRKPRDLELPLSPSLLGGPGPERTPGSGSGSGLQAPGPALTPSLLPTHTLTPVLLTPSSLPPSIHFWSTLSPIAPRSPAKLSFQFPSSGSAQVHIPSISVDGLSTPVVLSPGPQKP
# How it was run: as §1
# [3] = target: T3, GABPA (Homo sapiens, UniProt Q06546 1-454)
# T3 sequence: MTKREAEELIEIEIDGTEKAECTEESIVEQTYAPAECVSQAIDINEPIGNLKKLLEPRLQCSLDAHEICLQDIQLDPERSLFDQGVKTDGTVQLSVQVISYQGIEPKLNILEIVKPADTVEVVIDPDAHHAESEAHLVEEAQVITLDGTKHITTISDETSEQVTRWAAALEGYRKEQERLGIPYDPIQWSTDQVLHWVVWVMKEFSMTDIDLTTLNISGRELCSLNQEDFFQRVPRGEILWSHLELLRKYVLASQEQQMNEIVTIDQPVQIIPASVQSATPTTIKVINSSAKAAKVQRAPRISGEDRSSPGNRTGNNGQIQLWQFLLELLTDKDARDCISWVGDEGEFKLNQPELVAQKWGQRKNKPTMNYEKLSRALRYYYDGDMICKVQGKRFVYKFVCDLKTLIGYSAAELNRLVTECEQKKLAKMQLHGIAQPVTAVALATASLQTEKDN
# How it was run: as §1
# [4] = target: T4, ERG (Homo sapiens, UniProt P11308 1-479)
# T4 sequence: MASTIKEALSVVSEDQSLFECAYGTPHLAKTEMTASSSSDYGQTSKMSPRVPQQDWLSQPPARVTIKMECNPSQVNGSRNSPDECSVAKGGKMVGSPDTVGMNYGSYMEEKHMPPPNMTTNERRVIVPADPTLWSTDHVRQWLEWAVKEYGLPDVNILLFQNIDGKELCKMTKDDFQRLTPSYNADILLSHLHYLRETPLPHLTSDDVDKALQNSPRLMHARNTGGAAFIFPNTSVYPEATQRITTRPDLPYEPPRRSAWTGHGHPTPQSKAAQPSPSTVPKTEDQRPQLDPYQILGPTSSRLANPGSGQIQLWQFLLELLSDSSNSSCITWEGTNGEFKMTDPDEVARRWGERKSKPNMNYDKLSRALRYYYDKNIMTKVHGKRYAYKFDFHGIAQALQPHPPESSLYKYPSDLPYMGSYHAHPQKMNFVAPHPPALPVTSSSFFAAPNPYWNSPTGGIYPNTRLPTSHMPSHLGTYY
# How it was run: as §1
# [5] = target: ELF1 (Homo sapiens, UniProt P32519 1-619)
# Chain of ELF1 (P32519 whole entry): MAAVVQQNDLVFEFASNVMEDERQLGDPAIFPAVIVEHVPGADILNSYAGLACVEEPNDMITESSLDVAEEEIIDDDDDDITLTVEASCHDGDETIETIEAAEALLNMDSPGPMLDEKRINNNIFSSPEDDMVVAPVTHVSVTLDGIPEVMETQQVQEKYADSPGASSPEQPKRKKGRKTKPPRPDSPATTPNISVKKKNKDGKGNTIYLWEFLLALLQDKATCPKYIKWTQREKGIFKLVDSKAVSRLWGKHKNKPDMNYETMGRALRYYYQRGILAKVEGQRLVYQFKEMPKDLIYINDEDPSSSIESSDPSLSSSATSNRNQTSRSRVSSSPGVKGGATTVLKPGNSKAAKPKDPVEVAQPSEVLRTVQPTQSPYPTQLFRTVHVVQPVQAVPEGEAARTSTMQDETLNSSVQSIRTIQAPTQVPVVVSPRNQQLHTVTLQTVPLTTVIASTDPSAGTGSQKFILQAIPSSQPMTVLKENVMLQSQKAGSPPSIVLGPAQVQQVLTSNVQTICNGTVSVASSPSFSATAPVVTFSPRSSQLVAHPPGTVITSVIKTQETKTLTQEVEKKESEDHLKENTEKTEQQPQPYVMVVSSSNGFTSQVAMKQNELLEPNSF
# How it was run: as §1
# [6] = target: T5, EHF (Homo sapiens, UniProt Q9NZC4 1-300)
# T5 sequence: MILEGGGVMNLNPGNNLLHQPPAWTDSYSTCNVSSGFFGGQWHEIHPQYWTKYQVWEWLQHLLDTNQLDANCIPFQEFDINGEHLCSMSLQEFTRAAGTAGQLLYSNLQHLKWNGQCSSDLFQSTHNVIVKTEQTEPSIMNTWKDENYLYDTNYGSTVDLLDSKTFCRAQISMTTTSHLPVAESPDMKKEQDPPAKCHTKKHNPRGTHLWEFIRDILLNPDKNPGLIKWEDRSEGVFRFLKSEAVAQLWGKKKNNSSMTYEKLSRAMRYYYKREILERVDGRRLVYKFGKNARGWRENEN
# How it was run: as §1
# [7] = target: SPIB (Homo sapiens, UniProt Q01892 1-262)
# Chain of SPIB (Q01892 whole entry): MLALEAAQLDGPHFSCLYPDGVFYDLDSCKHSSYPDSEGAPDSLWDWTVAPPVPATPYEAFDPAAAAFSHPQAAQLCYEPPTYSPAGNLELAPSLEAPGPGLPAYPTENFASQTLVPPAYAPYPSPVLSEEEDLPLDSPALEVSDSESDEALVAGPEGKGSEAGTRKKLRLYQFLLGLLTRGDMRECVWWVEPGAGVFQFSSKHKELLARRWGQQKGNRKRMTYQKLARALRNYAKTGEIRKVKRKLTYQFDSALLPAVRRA
# How it was run: as §1
# [8] = target: T6, ELK3 (Homo sapiens, UniProt P41970 1-407)
# T6 sequence: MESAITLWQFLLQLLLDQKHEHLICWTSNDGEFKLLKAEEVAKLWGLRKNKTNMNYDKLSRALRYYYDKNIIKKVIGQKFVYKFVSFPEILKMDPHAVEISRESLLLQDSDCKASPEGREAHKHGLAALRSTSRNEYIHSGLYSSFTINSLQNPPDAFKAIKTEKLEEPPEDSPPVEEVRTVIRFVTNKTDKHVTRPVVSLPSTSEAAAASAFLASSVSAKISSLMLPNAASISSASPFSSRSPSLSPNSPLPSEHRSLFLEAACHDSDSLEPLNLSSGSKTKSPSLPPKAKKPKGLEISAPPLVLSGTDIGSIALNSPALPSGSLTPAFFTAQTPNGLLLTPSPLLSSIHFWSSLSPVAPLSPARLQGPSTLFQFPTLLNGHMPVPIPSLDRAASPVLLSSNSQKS
# How it was run: as §1
# [9] = target: T7, SPIC (Homo sapiens, UniProt Q8N5J4 1-248)
# T7 sequence: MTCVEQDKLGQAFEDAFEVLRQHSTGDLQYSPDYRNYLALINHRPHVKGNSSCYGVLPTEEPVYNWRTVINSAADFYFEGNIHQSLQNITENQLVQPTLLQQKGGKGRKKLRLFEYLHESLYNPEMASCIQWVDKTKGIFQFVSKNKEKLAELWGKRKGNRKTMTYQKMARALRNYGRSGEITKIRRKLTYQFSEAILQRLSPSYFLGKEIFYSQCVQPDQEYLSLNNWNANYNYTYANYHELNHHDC
# How it was run: as §1
# [10] = target: ELF4 (Homo sapiens, UniProt Q99607 1-663)
# Chain of ELF4 (Q99607 whole entry): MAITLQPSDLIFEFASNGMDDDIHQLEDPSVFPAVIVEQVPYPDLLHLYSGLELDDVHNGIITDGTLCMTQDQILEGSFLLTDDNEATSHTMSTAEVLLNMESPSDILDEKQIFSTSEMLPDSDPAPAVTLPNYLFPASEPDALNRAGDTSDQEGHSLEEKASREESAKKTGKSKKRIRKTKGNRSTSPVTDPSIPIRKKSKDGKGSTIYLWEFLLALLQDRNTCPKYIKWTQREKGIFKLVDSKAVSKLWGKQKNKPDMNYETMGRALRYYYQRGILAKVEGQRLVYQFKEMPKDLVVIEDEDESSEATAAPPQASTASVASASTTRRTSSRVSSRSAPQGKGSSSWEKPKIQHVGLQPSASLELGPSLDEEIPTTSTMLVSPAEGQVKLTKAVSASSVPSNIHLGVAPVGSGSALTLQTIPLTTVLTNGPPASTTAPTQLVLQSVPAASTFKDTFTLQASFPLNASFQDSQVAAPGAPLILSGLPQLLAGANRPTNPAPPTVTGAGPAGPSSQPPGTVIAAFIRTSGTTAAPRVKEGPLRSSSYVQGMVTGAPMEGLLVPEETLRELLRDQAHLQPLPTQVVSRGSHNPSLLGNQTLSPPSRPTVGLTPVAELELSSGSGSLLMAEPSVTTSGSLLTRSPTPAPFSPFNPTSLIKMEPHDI
# How it was run: as §1
sequence,measurement,setting,value
ACCCCT,binding signal,[1],"1.11 fold enrichment (6-mer frequency, TF over GST control)"
same,binding signal,[2],"1.07 fold enrichment (6-mer frequency, TF over GST control)"
same,binding signal,[3],"1.04 fold enrichment (6-mer frequency, TF over GST control)"
same,binding signal,[4],"1.01 fold enrichment (6-mer frequency, TF over GST control)"
same,binding signal,[5],"1.16 fold enrichment (6-mer frequency, TF over GST control)"
same,binding signal,[6],"1.09 fold enrichment (6-mer frequency, TF over GST control)"
same,binding signal,[7],"1.08 fold enrichment (6-mer frequency, TF over GST control)"
same,binding signal,[8],"1.08 fold enrichment (6-mer frequency, TF over GST control)"
same,binding signal,[9],"1.05 fold enrichment (6-mer frequency, TF over GST control)"
same,binding signal,[10],"1.09 fold enrichment (6-mer frequency, TF over GST control)"
